Values without a mark were called inactive.
test: E. coli acrAB mutant growth effects, primary screen, E. coli filamentation inducers, strain DRC39, OD650, 48 h (AID 1179);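 note: screen aims at cell division blockers that make cells filament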; conditions: E. coli DRC39 delta-acrAB growth, higher = more signal, called active from +8 up or from −8 down

Row | SMILES | z-score
1 | CCCC[C@H]1OB(O)C[C@H]2C1=C(COc1ccccc1)C[C@H]1C(=O)C=CC(=O)[C@H]12 | 0.715
2 | COCCOC(=O)N1C(=O)[C@@]2(c3ccccc31)[C@H](C(=O)N1CCN(c3ncccn3)CC1)[C@H]1C(=O)O[C@H](c3ccccc3)[C@H](c3ccccc3)N1[C@@H]2c1ccccc1OCCO | 0.611
3 | COC(=O)[C@@]1(Cc2ccccc2)[C@H]2c3cc(C(=O)N(C)C)n(CCO)c3C[C@H]2CN1C(=O)c1ccccc1 | -0.217
4 | [N-]=[N+]=Nc1ccccc1[C@@H]1OC(c2ccc(OCCCO)cc2)=N[C@]1(Cc1ccccc1)C(=O)NCCN1CCOCC1 | -0.382
5 | COc1cc(C(O)C2C=CC3C(=O)N(c4ccccc4)C(=O)C3N2Nc2ccccc2)cc(OC)c1OC (stereo unspecified) | -0.433
6 | C=CCC(OC(C)=O)[C@@H]1[C@@H](N(Cc2ccc(-c3ccccc3)cc2)C(=O)c2cccc3ccccc23)c2cc(OCCCO)ccc2N1C(=O)Cc1ccc(OC)cc1 (stereo partly specified) | -0.288
7 | Cc1ccc(N2C(=O)c3ccccc3[C@](C)(C(=O)NCCCN(C)C)[C@@H]2c2ccc(CO)cc2)nc1 | -0.575
8 | CCOC(=O)C[C@H]1[C@H](OC(=O)Cc2ccc3c(c2)OCO3)[C@@H](NC(=O)Cc2ccc(OC)cc2)c2cc(OCCCO)ccc2N1C(=O)Cc1ccc(OC)cc1 | 1.94
9 | O=C1N(CCS(=O)(=O)c2ccccc2)c2ccccc2C[C@]12N=C(c1ccc(OCCCO)cc1)O[C@@H]2c1ccccc1 | -0.0504
10 | C=CCOC(=O)[C@@H]1[C@H]2C(=O)O[C@H](c3ccccc3)[C@H](c3ccccc3)N2[C@H](c2ccc(OCCOC(=O)[C@H]3C[C@H]4C(=O)N5CCC[C@H]5C(=O)N4[C@H]3c3cccc(OCCO)c3)cc2)[C@@]12C(=O)Nc1ccc(I)cc12 | -0.365
11 | COc1ccc([Si](C)(C)[C@H]2[C@H](CC(=O)N3Cc4ccccc4C[C@H]3CO)O[C@@]3(C(=O)N(c4ccccc4)c4ccccc43)[C@@H]2C)cc1 | -0.288
12 | CCN(CC)c1ccc(N2CC=CC34O[C@@H]5C=CCCOC(=O)C5[C@H]3C(=O)N(C(C)CO)[C@@H]4C2=O)cc1 (stereo partly specified) | -0.693
13 | COCCOC(=O)N1C(=O)[C@@]2(c3cc(C#CC4(O)CCCCCC4)ccc31)[C@H](c1ccc(O)cc1)N1[C@H](c3ccccc3)[C@H](c3ccccc3)OC(=O)[C@H]1[C@@H]2C(=O)N1CCCCCCC1 | 0.625
14 | COC(=O)[C@@]1(Cc2ccc(F)cc2)[C@H]2c3cc(C(=O)N(C)C)n(C)c3C[C@H]2CN1C(=O)c1ccccc1 | -0.705
15 | O=C(NC1CC1)[C@@H]1c2ccccc2C(=O)N(Cc2cc(C(F)(F)F)cc(C(F)(F)F)c2)[C@H]1c1ccc(CO)cc1 | -0.261
16 | COc1ccc(C(O)C2C=CC3C(=O)NC(=O)C3N2Nc2ccc(Cl)cc2Cl)c2ccccc12 (stereo unspecified) | -0.626
17 | O=C(NCCN1CCOCC1)[C@@H]1c2ccccc2C(=O)N(Cc2ccccc2C(F)(F)F)[C@H]1c1ccc(CO)cc1 | 0.192
18 | CN(C)CCCCNC(=O)[C@H]1C[C@H]2C(=O)N3CCC[C@H]3C(=O)N2[C@H]1c1cccc(OCCO)c1 | -0.536

Row | SMILES | z-score
19 | COc1ccc(CCNC(=O)[C@@H]2c3ccccc3C(=O)N(Cc3ccccc3OC)[C@H]2c2ccc(CO)cc2)cc1 | 0.258
20 | CC(C)OC(=O)CC(=O)CC(O)c1cccc([N+](=O)[O-])c1 (stereo unspecified) | 2
21 | CCOC(=O)C[C@H]1[C@H](OC(=O)c2cc3ccccc3oc2=O)[C@@H](NC(=O)CC(C)C)c2cc(OCCCO)ccc2N1C(=O)Cc1ccc(OC)cc1 | -1.18
22 | CC1=C([C@H](O)CCc2ccccc2)[C@H](CO)n2c(=O)n(-c3ccccc3)c(=O)n2C1 | 1.35
23 | CC(C)(C)N1CC=CC23O[C@@H]4C=CCCOC(=O)C4[C@H]2C(=O)N(CCCCCCO)[C@@H]3C1=O (stereo partly specified) | 0.43
24 | CCCCCC1=C2CNC(CC(C)C)(C(=O)OC)C=C2C(C)C1=O (stereo unspecified) | 0.501
25 | O=C1C=C(c2ccccc2)C(=O)C2=C1CC([C@H]1Oc3ccccc3S(=O)(=O)N3CCC[C@@H]13)=CC2 | -0.807
26 | O=C1C[C@@](C(=O)O)(c2ccc([N+](=O)[O-])cc2)[C@@H](c2ccc(CO)cc2)N1C1CCCCC1 | -0.199
27 | CO[C@H]1O[C@H](CO)[C@@H](OC(=O)Nc2ccccc2-c2ccccc2)[C@H](OC(=O)Nc2ccccc2)[C@H]1OC(=O)Nc1ccccc1 | 0.172
28 | O=C1c2ccccc2[C@@]2(Cc3ccccc3N(Cc3ccccc3)C2=O)[C@H](c2ccc(CO)cc2)N1Cc1ccccc1Cl | 0.86
29 | CCCNC(=O)[C@@]1(c2ccc([N+](=O)[O-])cc2)CC(=O)N(C(C)C)[C@@H]1c1ccc(CO)cc1 | -0.508
30 | [N-]=[N+]=Nc1ccccc1C[C@@]1(C(=O)NCC(O)CO)N=C(c2ccc(OCCCO)cc2)O[C@@H]1c1ccccc1 (stereo partly specified) | -0.0622
31 | CC(C)C[C@@H]1NC(=O)[C@@H]2C[C@H](C(=O)NCCCCCCNC(=O)CS)[C@H](c3cccc(OCCO)c3)N2C1=O | -0.881
32 | CC(=O)NCCCC[C@@H]1NC(=O)[C@H]2C[C@@H](C(=O)NCCCCCCNC(=O)CS)[C@@H](c3cccc(OCCO)c3)N2C1=O | -0.264
33 | O=C1[C@@H]2[C@@H](CC(COc3ccccc3)=C([C@H](O)CCc3ccccc3)[C@@H]2CO)C(=O)N1Cc1ccccc1 | 0.203
34 | O=C(NCC(O)CO)[C@@]1(CCS(=O)(=O)c2ccccc2)N=C(c2ccc(OCCCO)cc2)O[C@H]1c1ccccc1 (stereo partly specified) | -0.618
35 | CN(C)c1ccc(C(O)C2C=CC3C(=O)N(Cc4ccccc4)C(=O)C3N2n2cnnc2)cc1 (stereo unspecified) | 0.694
36 | COCCOC(=O)N1C(=O)[C@@]2(c3cc(C#CCC(C(=O)OC)C(=O)OC)ccc31)[C@H](C(=O)Nc1nc3ccccc3s1)[C@H]1C(=O)O[C@H](c3ccccc3)[C@H](c3ccccc3)N1[C@@H]2c1ccc(OCCO)cc1 | 0.972

From PubChem BioAssay
